{
  "source": "ChEMBL document CHEMBL2218924",
  "about": "“A broad activity screen in support of a chemogenomic map for kinase signalling research and drug discovery” (Biochem J, 2013)",
  "data": [
    {"target": "Serine/threonine-protein kinase PAK 4 (Homo sapiens) (UniProt O96013)", "sequence (O96013 whole entry, looked up)": "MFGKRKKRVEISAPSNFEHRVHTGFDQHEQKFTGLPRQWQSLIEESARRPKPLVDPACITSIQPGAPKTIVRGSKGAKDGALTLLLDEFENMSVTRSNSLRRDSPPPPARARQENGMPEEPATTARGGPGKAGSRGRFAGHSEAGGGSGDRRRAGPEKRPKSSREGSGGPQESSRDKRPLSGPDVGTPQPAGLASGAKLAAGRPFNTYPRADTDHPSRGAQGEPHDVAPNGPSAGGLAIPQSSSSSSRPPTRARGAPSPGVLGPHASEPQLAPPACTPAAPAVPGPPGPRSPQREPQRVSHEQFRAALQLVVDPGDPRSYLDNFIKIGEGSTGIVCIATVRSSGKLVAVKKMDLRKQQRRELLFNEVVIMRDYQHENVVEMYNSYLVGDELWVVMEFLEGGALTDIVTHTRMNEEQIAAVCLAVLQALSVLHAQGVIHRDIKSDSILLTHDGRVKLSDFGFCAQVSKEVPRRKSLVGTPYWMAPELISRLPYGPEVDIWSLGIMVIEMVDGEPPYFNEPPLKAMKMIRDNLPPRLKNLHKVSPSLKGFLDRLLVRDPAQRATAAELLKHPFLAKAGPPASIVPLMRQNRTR", "details": "at 10 µM", "units": {"residual activity": "%"}, "values": [
      {"smiles": "Nc1ncnc2c1c(-c1ccc(Oc3ccccc3)cc1)cn2C1CCCC1", "residual activity": 64},
      {"smiles": "O=C1NC(=O)c2c1c1c3ccccc3[nH]c1n1cncc21", "residual activity": 82},
      {"smiles": "O=c1cc(N2CCOCC2)oc2c1ccc1ccccc12", "residual activity": 94},
      {"smiles": "CN(C)S(=O)(=O)c1ccc2c(c1)/C(=C/c1cc3c([nH]1)CCCC3)C(=O)N2", "residual activity": 69},
      {"smiles": "CCOC(=O)c1c(C)[nH]c(/C=C2\\C(=O)Nc3ccccc32)c1C", "residual activity": 94},
      {"smiles": "O=C1NC(=O)C(c2c[nH]c3ccccc23)=C1c1c[nH]c2ccccc12", "residual activity": 65},
      {"smiles": "CCN(CC)CCNC(=O)c1c(C)[nH]c(/C=C2\\C(=O)Nc3ccc(Cl)cc32)c1C", "residual activity": 11},
      {"smiles": "CC(C)c1nn(-c2c(Cl)cccc2Cl)c2nc(Cc3ccc(OCCO)cc3)[nH]c(=O)c12", "residual activity": 32},
      {"smiles": "c1ccc(-c2cnc(Nc3ccc(OCCN4CCCC4)cc3)s2)cc1", "residual activity": 76},
      {"smiles": "Cn1sc(=O)n(Cc2ccccc2)c1=O", "residual activity": 89},
      {"smiles": "O=C1Cc2c([nH]c3ccc([N+](=O)[O-])cc23)-c2ccccc2N1", "residual activity": 21},
      {"smiles": "O=C(CCCc1ccc(-c2ccccc2F)cc1)Nc1ccc(O)cc1", "residual activity": 91},
      {"smiles": "Cn1c2ccccc2c2c3c(c4c5ccccc5n(CCC#N)c4c21)CNC3=O", "residual activity": 2}
    ]},
    {"target": "Serine/threonine-protein kinase PAK 5 (Homo sapiens) (UniProt Q9P286)", "sequence (Q9P286 whole entry, looked up)": "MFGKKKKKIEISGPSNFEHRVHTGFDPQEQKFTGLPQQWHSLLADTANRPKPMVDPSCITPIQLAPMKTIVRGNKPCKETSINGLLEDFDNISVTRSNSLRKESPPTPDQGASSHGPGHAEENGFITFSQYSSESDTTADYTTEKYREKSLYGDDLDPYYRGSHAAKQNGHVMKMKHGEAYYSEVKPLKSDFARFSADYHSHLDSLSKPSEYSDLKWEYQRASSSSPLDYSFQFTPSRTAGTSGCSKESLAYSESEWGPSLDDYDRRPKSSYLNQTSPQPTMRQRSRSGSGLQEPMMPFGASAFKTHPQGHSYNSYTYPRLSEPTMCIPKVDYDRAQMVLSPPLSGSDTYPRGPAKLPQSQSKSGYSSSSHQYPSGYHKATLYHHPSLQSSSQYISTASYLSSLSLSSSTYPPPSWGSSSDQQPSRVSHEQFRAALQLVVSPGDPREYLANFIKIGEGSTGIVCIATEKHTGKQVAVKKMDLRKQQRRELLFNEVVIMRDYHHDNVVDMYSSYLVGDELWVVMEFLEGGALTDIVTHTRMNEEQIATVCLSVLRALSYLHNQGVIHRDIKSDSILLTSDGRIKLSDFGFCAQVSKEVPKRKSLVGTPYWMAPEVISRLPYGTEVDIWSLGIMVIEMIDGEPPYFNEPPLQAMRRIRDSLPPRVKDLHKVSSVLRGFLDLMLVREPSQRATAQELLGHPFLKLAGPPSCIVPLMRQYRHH", "details": "at 1 µM", "units": {"residual activity": "%"}, "values": [
      {"smiles": "O=C1C(Cl)=C(N2C(=O)CCC2=O)C(=O)c2ccccc21", "residual activity": 99},
      {"smiles": "O=C(Nc1ccc(Cl)cc1)c1ccccc1NCc1ccncc1", "residual activity": 117},
      {"smiles": "COc1ccc(-c2cnc3c(-c4ccsc4)cnn3c2)cc1", "residual activity": 94},
      {"smiles": "Nc1n[nH]c2nc3ccccc3nc12", "residual activity": 90},
      {"smiles": "Oc1cccc(-c2nc(N3CCOCC3)c3oc4ncccc4c3n2)c1", "residual activity": 84},
      {"smiles": "CCCCc1c(-c2ccc(OC)cc2)[nH]c2nccnc12", "residual activity": 63},
      {"smiles": "CCCC(=O)Oc1ccc2[nH]c(C(=O)c3cc4ccccc4[nH]3)cc2c1", "residual activity": 100},
      {"smiles": "NC(=O)Nc1sc(-c2ccc(F)cc2)cc1C(N)=O", "residual activity": 67},
      {"smiles": "COc1cc2nccc(Oc3ccc(NC(=S)NC(=O)c4ccccc4C)cc3)c2cc1OC", "residual activity": 83},
      {"smiles": "O=C1Cc2c([nH]c3ccc(Br)cc23)-c2ccccc2N1", "residual activity": 35},
      {"smiles": "NCCNc1ncc(C(N)=O)c(Nc2cccc(C(F)(F)F)c2)n1", "residual activity": 48},
      {"smiles": "O=C1Nc2ccc(Cl)cc2/C1=C/c1cc(Cl)c(O)c(Cl)c1", "residual activity": 73},
      {"smiles": "CC(C)(C)n1nc(Cc2cccc3ccccc23)c2c(N)ncnc21", "residual activity": 88},
      {"smiles": "COc1ccc(Cl)cc1NC(=O)Nc1cc(C)nc2ccccc12", "residual activity": 80},
      {"smiles": "O=c1cc(N2CCNCC2)oc2c(-c3ccccc3)cccc12", "residual activity": 104},
      {"smiles": "Nc1ncnc2c1c(-c1ccc(Oc3ccccc3)cc1)cn2C1CCCC1", "residual activity": 76},
      {"smiles": "O=c1cc(N2CCOCC2)oc2c1ccc1ccccc12", "residual activity": 94},
      {"smiles": "O=C1NC(=O)C(c2c[nH]c3ccccc23)=C1c1c[nH]c2ccccc12", "residual activity": 99},
      {"smiles": "CCN(CC)CCNC(=O)c1c(C)[nH]c(/C=C2\\C(=O)Nc3ccc(Cl)cc32)c1C", "residual activity": 30},
      {"smiles": "CC(C)c1nn(-c2c(Cl)cccc2Cl)c2nc(Cc3ccc(OCCO)cc3)[nH]c(=O)c12", "residual activity": 73},
      {"smiles": "Cn1sc(=O)n(Cc2ccccc2)c1=O", "residual activity": 97},
      {"smiles": "O=C1Cc2c([nH]c3ccc([N+](=O)[O-])cc23)-c2ccccc2N1", "residual activity": 24},
      {"smiles": "O=C(CCCc1ccc(-c2ccccc2F)cc1)Nc1ccc(O)cc1", "residual activity": 104},
      {"smiles": "Cn1c2ccccc2c2c3c(c4c5ccccc5n(CCC#N)c4c21)CNC3=O", "residual activity": 12}
    ]},
    {"target": "Serine/threonine-protein kinase PAK 5 (Homo sapiens) (UniProt Q9P286)", "details": "at 10 µM", "units": {"residual activity": "%"}, "values": [
      {"smiles": "O=C1C(Cl)=C(N2C(=O)CCC2=O)C(=O)c2ccccc21", "residual activity": 84},
      {"smiles": "O=C(Nc1ccc(Cl)cc1)c1ccccc1NCc1ccncc1", "residual activity": 128},
      {"smiles": "O=C(O)/C=C/c1cc(Br)c(Br)c(Br)c1Br", "residual activity": 82},
      {"smiles": "Nc1n[nH]c2nc3ccccc3nc12", "residual activity": 70},
      {"smiles": "Oc1cccc(-c2nc(N3CCOCC3)c3oc4ncccc4c3n2)c1", "residual activity": 84},
      {"smiles": "O=C(NC(NC(=S)Nc1ccc(F)c([N+](=O)[O-])c1)C(Cl)(Cl)Cl)C(c1ccccc1)c1ccccc1", "note": "(stereo unspecified)", "residual activity": 66},
      {"smiles": "CCCCc1c(-c2ccc(OC)cc2)[nH]c2nccnc12", "residual activity": 64},
      {"smiles": "NC(=O)Nc1sc(-c2ccc(F)cc2)cc1C(N)=O", "residual activity": 27},
      {"smiles": "COc1cc2nccc(Oc3ccc(NC(=S)NC(=O)c4ccccc4C)cc3)c2cc1OC", "residual activity": 67},
      {"smiles": "O=C1Cc2c([nH]c3ccc(Br)cc23)-c2ccccc2N1", "residual activity": 17},
      {"smiles": "NCCNc1ncc(C(N)=O)c(Nc2cccc(C(F)(F)F)c2)n1", "residual activity": 9},
      {"smiles": "O=C1Nc2ccc(Cl)cc2/C1=C/c1cc(Cl)c(O)c(Cl)c1", "residual activity": 62},
      {"smiles": "CC(C)(C)n1nc(Cc2cccc3ccccc23)c2c(N)ncnc21", "residual activity": 77},
      {"smiles": "COc1ccc(Cl)cc1NC(=O)Nc1cc(C)nc2ccccc12", "residual activity": 100},
      {"smiles": "O=c1cc(N2CCNCC2)oc2c(-c3ccccc3)cccc12", "residual activity": 95},
      {"smiles": "Nc1ncnc2c1c(-c1ccc(Oc3ccccc3)cc1)cn2C1CCCC1", "residual activity": 44},
      {"smiles": "O=C1NC(=O)c2c1c1c3ccccc3[nH]c1n1cncc21", "residual activity": 91},
      {"smiles": "O=c1cc(N2CCOCC2)oc2c1ccc1ccccc12", "residual activity": 81},
      {"smiles": "CCN(CC)CCNC(=O)c1c(C)[nH]c(/C=C2\\C(=O)Nc3ccc(Cl)cc32)c1C", "residual activity": 8},
      {"smiles": "CC(C)c1nn(-c2c(Cl)cccc2Cl)c2nc(Cc3ccc(OCCO)cc3)[nH]c(=O)c12", "residual activity": 21},
      {"smiles": "Cn1sc(=O)n(Cc2ccccc2)c1=O", "residual activity": 94},
      {"smiles": "O=C1Cc2c([nH]c3ccc([N+](=O)[O-])cc23)-c2ccccc2N1", "residual activity": 25},
      {"smiles": "O=C(CCCc1ccc(-c2ccccc2F)cc1)Nc1ccc(O)cc1", "residual activity": 95},
      {"smiles": "Cn1c2ccccc2c2c3c(c4c5ccccc5n(CCC#N)c4c21)CNC3=O", "residual activity": 14}
    ]}
  ]
}
